Experiment [1] in a line: ACEA_ER_80hr: ACEA Biosciences xCELLigence Real-Time Cell Analysis on Estrogen Receptor Agonism for Proliferation (AID 2282667; active means hit-call score of the fitted dose curve at least 0.9, where 1 is the maximum). The settings on record: T47D proliferation, impedance (xCELLigence), 80 h. In short, it runs like this:
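Cell-growth kinetics were measured by impedance in T47D cells treated continuously with compound (top 100 uM final, 1:4 steps, 8 points). Activity at 80 h was scored as signal gain over the DMSO baseline.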

A short description of experiment [2]: APR_HepG2_CellCycleArrest_24hr: Apredica 24-hour HepG2 Assay for Cell Cycle Arrest (AID 2282905).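 Further: cell cycle arrest scored as ratio of 2N to 4N nuclear DNA content.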 The settings on record: imaging, actives raise or lower the signal. In short, it runs like this:
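HepG2 cells were exposed to compounds at 0.39–200 uM (ten concentrations, duplicate) in 0.5% v/v DMSO for 24 hr. After formaldehyde fixation and Triton permeabilization, Hoechst 33342-stained nuclei were imaged at 20x; DNA content was quantified, with bidirectional fitting against DMSO.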

A short description of experiment [3]: APR_HepG2_CellLoss_24hr: Apredica 24-hour HepG2 Assay for Cell Loss (AID 2282908). The note with it: high-content imaging. In short, it runs like this:
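Compounds were tested at 0.39–200 uM in duplicate with 0.5% v/v DMSO final. Cells were then fixed in 3.7% formaldehyde, Hoechst 33342 nuclei were imaged at 20x by HCS, and cell number was fitted bidirectionally against DMSO.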

The nature of experiment [4]: APR_HepG2_MicrotubuleCSK_24hr: Apredica 24-hour HepG2 Assay for Microtubule CSK Stabilty (AID 2282909). The settings on record: HepG2 microtubule cytoskeleton imaging, actives raise or lower the signal. Summed up:
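HepG2 cells exposed 24 h to compounds at 0.39–200 uM (duplicate, 0.5% v/v DMSO final), then fixed, permeabilized and immunostained for alpha-tubulin with Hoechst 33342. Cytoskeleton imaged at 20x; bidirectional fit versus DMSO baseline.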

Experiment [5] is described as follows: APR_HepG2_MitoMembPot_24hr: Apredica 24-hour HepG2 Assay for Mitochondrial Membrane Potential (AID 2282911). The note with it: imaging, actives raise or lower the signal. Summed up:
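Human hepatoma HepG2 cultures received ten compound concentrations up to 200 uM for 24 hr. Membrane-potential dye signal, captured by automated fluorescence microscopy, was scored for gain or loss against DMSO controls.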

The nature of experiment [6]: APR_HepG2_MitoMass_24hr: Apredica 24-hour HepG2 Assay for Mitochondrial Mass (AID 2282912). The note with it: high-content imaging, actives raise or lower the signal. In short, it runs like this: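 Human HepG2 liver cells were exposed for 24 hr to compounds at 0.39–200 uM (duplicates, 0.5% v/v DMSO final). They were stained live with 250 nM MitoTracker Red CMXRos for 30 min, fixed in 3.7% formaldehyde, and imaged by HCS fluorescence; signals were fitted bidirectionally against DMSO.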

Experiment [7] can be described thus: APR_HepG2_p53Act_24hr: Apredica 24-hour HepG2 Assay for p53 Activation (AID 2282913).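 Further: p53 protein immunofluorescence averaged per cell in HepG2 with Hoechst nuclei.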 The settings on record: high-content imaging, actives raise or lower the signal. Summed up: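 Automated fluorescence imaging quantifies p53 immunostaining in HepG2 cells after a 24 hr exposure (0.39–200 uM, duplicate, 0.5% DMSO). Nuclei are located by Hoechst 33342 staining.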

Experiment [8] is described as follows: APR_HepG2_CellCycleArrest_72hr: Apredica 72-hour HepG2 Assay for Cell Cycle Arrest (AID 2282914). The settings on record: high-content imaging, actives raise or lower the signal. In short, it runs like this: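 Cell cycle arrest in HepG2 was scored from nuclear DNA content after 72 hr compound treatment (0.39–200 uM). Activity, either gain or loss, was fitted against the DMSO baseline.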

Experiment [9] can be described thus: APR_HepG2_CellLoss_72hr: Apredica 72-hour HepG2 Assay for Cell Loss (AID 2282915). The settings on record: high-content imaging. In short, it runs like this:
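Cell number comes from Hoechst 33342-labelled nuclei, imaged at 20x after 3.7% formaldehyde fixation. Dosing was 0.39–200 uM, ten concentrations in duplicate, 0.5% DMSO final, for 72 h. Bidirectional fit relative to DMSO baseline.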

Experiment [10] can be described thus: APR_HepG2_CellCycleArrest_1hr: Apredica 1-hour HepG2 Assay for Cell Cycle Arrest (AID 2282666). The settings on record: high-content imaging, actives raise or lower the signal. Summed up:
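HepG2 cells exposed for 1 h to 0.39–200 uM compound (0.5% DMSO). Fixed, Hoechst-stained nuclei imaged by ArrayScan; DNA content quantified by Cell Cycle analysis; bidirectional fit against DMSO.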

Experiment [11] can be described thus: APR_HepG2_CellLoss_1hr: Apredica 1-hour HepG2 Assay for Cell Loss (AID 2282668).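 Further: curves fitted both ways against DMSO so gain or loss of cells counts.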 The settings on record: high-content imaging. In short, it runs like this:
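HepG2 cells were treated for 1 h with compound at 0.39–200 uM, in duplicate, in 0.5% DMSO. After formaldehyde fixation, Hoechst 33342-stained nuclei were imaged on an ArrayScan to count cells. Data were fitted bidirectionally versus DMSO.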

The nature of experiment [12]: APR_HepG2_MicrotubuleCSK_1hr: Apredica 1-hour HepG2 Assay for Microtubule CSK Stabilty (AID 2282669). The note with it: HepG2 microtubule cytoskeleton imaging, actives raise or lower the signal. Summed up:
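HepG2 cells exposed 1 h to 0.39–200 uM compound (0.5% DMSO, duplicates), then formaldehyde-fixed, permeabilized and immunostained for alpha-tubulin with Hoechst nuclei. Imaged by ArrayScan high-content analysis; bidirectional fit versus DMSO.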

Experiment [13] is described as follows: APR_HepG2_NuclearSize_1hr: Apredica 1-hour HepG2 Assay for Nuclear Size (AID 2282670). The settings on record: high-content imaging, actives raise or lower the signal. Summed up: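 HepG2 cells dosed 1 hr with 0.39–200 uM compound (0.5% DMSO), formaldehyde-fixed, Hoechst 33342-stained and imaged at 20x; nuclear diameter from nuclear stain, fitted bidirectionally against DMSO.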

Experiment [14] in a line: APR_HepG2_MitoticArrest_1hr: Apredica 1-hour HepG2 Assay for Mitotic Arrest (AID 2282672). The note with it: high-content imaging, actives raise or lower the signal. Summed up: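 HepG2 cells exposed 1 hr to compounds at 0.39–200 uM (0.5% v/v DMSO final), then fixed in 3.7% formaldehyde and immunostained for phospho-histone H3 with Hoechst 33342. Mitotic arrest scored by automated fluorescence imaging, fitted bidirectionally versus DMSO.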

A short description of experiment [15]: APR_HepG2_P-H2AX_1hr: Apredica 1-hour HepG2 Assay for H2AX Phosphorylation (AID 2282673). The note with it: high-content imaging, actives raise or lower the signal. Summed up:
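HepG2 dosed 1 hr at 0.39-200 uM (0.5% DMSO final), duplicate. Fixed in 3.7% formaldehyde, Triton permeabilized, immunostained for phospho-histone H2A.x (1:200) with Hoechst 33342; ArrayScan 20x imaging, bidirectional fit vs DMSO.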

Experiment [16] in a line: APR_HepG2_MitoMass_1hr: Apredica 1-hour HepG2 Assay for Mitochondrial Mass (AID 2282674). The note with it: high-content imaging, actives raise or lower the signal. Summed up:
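HepG2 cells dosed 1 hr with 0.39-200 uM compound (0.5% DMSO), duplicate wells. Mitochondria stained with 250 nM MitoTracker Red CMXRos for 30 min before formaldehyde fixation, imaged at 20x by ArrayScan; bidirectional fit versus DMSO.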

Experiment [17] is described as follows: APR_HepG2_MitoMembPot_1hr: Apredica 1-hour HepG2 Assay for Mitochondrial Membrane Potential (AID 2282675). The note with it: imaging, actives raise or lower the signal. Summed up: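 HepG2 cells dosed 1 hour with 0.39–200 uM compound in duplicate, 0.5% DMSO final. MitoTracker Red CMXRos (250 nM, 30 min) loaded before formaldehyde fixation; fluorescence quantified by high-content imaging, bidirectional fitting versus DMSO.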

A short description of experiment [18]: APR_HepG2_StressKinase_1hr: Apredica 1-hour HepG2 Assay for Stress Kinase (AID 2282906). The settings on record: HepG2 stress kinase (phospho-c-Jun) imaging, actives raise or lower the signal. In short, it runs like this: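 HepG2 cells dosed 0.39-200 uM (0.5% DMSO) for 1 h, then formaldehyde-fixed. Stress kinase read by phospho-c-Jun immunofluorescence using high-content imaging; bidirectional fit vs DMSO.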

Experiment [19] can be described thus: APR_HepG2_NuclearSize_24hr: Apredica 24-hour HepG2 Assay for Nuclear Size (AID 2282907). The note with it: high-content imaging, actives raise or lower the signal. In short, it runs like this: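 HepG2 human liver cells were exposed for 24 hr to compounds at 0.39–200 uM (ten concentrations, duplicate) in 0.5% v/v DMSO. They were then formaldehyde-fixed, Triton-permeabilized and Hoechst 33342-stained, and nuclear diameter was imaged at 20x. Bidirectional fits were made against DMSO.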

Several values for one entry are separate records, joined by “and”; a condition that tells them apart may be missing. Equal values may be shown once. Records with an inconclusive call do not appear. Activity calls are given as the source filed them. How the source made its calls, unless noted: active means hit-call score of the fitted dose curve at least 0.9, where 1 is the maximum; inactive means score below 0.9.

In general, AC50 refers to the concentration at which the activity in the assay is half-maximal.

Take `C=CC(=O)NCNC(=O)C=C`: the call in experiment [1], in experiment [2], in experiment [3], in experiment [4], in experiment [5] and in experiment [6] was inactive. Further, the compound was classed as inactive in experiment [7], in experiment [8] and in experiment [9].
In the case of `C1CC2OC2CC1C1CO1` (stereo not drawn), the call in experiment [1], in experiment [2], in [3], in [4], in experiment [5] and in experiment [6] was inactive. The outcome in experiment [7], in experiment [8] and in [9] was inactive.
For `CCC(C)(CC)c1cc(NC(=O)c2c(OC)cccc2OC)on1`, the call in experiment [10], in experiment [11], in experiment [12], in [13], in [14] and in experiment [15] was inactive. The result in experiment [16], in experiment [17], in experiment [2], in experiment [18], in experiment [3] and in experiment [5] was inactive. Further, the result in [6] and in experiment [8] was inactive. In addition, the AC50 in [9] is 66.4 µM (active).
As for `ClC1=C(Cl)[C@]2(Cl)[C@@H]3[C@H]4C[C@H]([C@@H]5O[C@H]45)[C@@H]3[C@@]1(Cl)C2(Cl)Cl`, the compound was called inactive in experiment [2], in [19], in [3], in experiment [4], in experiment [6] and in experiment [7]. Moreover, the compound was classed as inactive in [8] and in experiment [9]. In addition, the AC50 in experiment [5] was 59.3 µM (active).
On to `Oc1ccc(C(c2ccc(O)cc2)(C(F)(F)F)C(F)(F)F)cc1`, for which the AC50 in [1] is 102 nM (active) and 189 nM (active) and 262 nM (active); in experiment [9] it was 36.7 µM (active). Further, the compound was called inactive in experiment [2], in [19], in [3], in [4], in experiment [5] and in experiment [6]. In addition, the compound was called inactive in [7] and in experiment [8].
In the case of `CN(C)c1nc(=O)n(C2CCCCC2)c(=O)n1C`, the outcome in [10], in experiment [11], in experiment [12], in experiment [13], in experiment [14] and in experiment [15] was inactive. In addition, the call in experiment [16], in [17], in experiment [2], in experiment [18], in experiment [19] and in experiment [3] was inactive. Also, the call in experiment [5], in experiment [6], in [8] and in experiment [9] was inactive.
